# Bioassay records from PubChem.
# FEN1 inhibitor = qHTS Assay for the Inhibitors of Human Flap endonuclease 1 (FEN1). 0.35% of 390,000 active. P39748. Potency, µM (highest dose often 114 µM), without a hit: at the highest dose activity change, negative = inhibition, actives largely listed as inhibitors. Recombinant FEN1 flap cleavage, fluorescence, 15 min; note: % is set by controls: 0 for no effect and ±100 for the full control effect; nearly all actives have a fitted effect of over 65% in size
#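 Quantitative HTS format: each compound was titrated, incubated with 10 nM nuclease for 15 min at room temperature, then challenged with flap substrate at 50 nM final. Signal change over 15 min gave concentration–effect curves.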
# Pol kappa inh-1 = qHTS for Inhibitors of Polymerase Kappa; DNA polymerase kappa (Homo sapiens), Q9UBT6; purified Pol kappa, fluorescent DNA synthesis assay, 10 min; Potency, µM (doses to about 107 µM), without a hit: top-dose activity, negative = inhibition, actives largely listed as inhibitors; 0.53% of 400,000 active; AID 588579, 2011; note: % is set by controls: 0 for no effect and ±100 for the full control effect
#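 10 nM Pol kappa was preincubated with compounds for 15 min at room temperature. Reaction started with 50 nM (final) substrate. Fluorescence read kinetically at 0 and 10 min.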
# WRN inhibitor = qHTS for Inhibitors of WRN Helicase; WRN helicase unwinding, fluorescent forked duplex, kinetic; Potency, µM (series often up to 114 µM), without a hit: at the highest dose activity change, negative = inhibition, hits mostly inhibitors; 0.46% of 360,000 active; note: % is set by controls: 0 for no effect and ±100 for the full control effect; nearly all actives have a fitted effect of over 55% in size
#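 Kinetic fluorescence helicase assay: unwinding of a quenched forked DNA duplex (100 nM final) with 2 mM ATP final raises red fluorescence (525/598 nm). Compounds sat 15 min at room temperature with 20 nM WRN beforehand.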
# POLB inh = qHTS Assay for Inhibitors of DNA Polymerase Beta; Pol beta primer extension/strand displacement, fluorescence kinetic; Potency, µM (doses to about 114 µM), for the others: at the top dose activity change, negative = inhibition, most hits filed as inhibitors; 1.3% of 340,000 active; note: % is set by controls: 0 for no effect and ±100 for the full control effect
#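 Kinetic readout of DNA synthesis with strand displacement by Pol beta. Compound and 10 nM enzyme sit 15 min at room temperature; 50 nM substrate starts the reaction, read immediately and at 10 min.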
# Pol iota inh = qHTS for Inhibitors of Polymerase Iota; DNA polymerase iota (Homo sapiens), Q9UNA4; Pol iota fluorescent replication assay, 10 min; Potency, µM (highest dose often 115 µM), for the others: top-dose activity, negative = inhibition, hits mostly inhibitors; 1% of 390,000 active
# Target sequence (Q9UNA4 whole entry, looked up): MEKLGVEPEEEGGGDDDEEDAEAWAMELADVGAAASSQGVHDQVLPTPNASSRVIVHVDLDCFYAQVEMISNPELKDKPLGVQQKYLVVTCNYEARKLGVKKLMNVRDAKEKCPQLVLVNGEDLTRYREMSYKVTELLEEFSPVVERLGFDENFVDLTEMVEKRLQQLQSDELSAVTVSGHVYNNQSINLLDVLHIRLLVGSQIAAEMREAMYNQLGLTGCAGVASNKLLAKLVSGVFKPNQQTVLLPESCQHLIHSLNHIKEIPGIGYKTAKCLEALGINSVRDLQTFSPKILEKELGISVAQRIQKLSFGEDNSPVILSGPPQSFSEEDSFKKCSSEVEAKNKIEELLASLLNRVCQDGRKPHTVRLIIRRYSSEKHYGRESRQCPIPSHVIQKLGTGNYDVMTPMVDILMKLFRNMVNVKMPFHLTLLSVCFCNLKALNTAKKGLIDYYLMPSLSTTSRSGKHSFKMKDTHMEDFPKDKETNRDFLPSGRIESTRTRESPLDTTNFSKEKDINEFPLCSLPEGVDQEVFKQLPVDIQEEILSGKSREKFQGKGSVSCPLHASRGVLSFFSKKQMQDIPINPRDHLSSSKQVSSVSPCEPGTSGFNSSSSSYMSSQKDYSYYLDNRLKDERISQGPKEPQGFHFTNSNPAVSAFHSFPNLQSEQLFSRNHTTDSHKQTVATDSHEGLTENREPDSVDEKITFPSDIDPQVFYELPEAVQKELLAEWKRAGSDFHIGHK
#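 Pol iota at 10 nM preincubated 15 min with compounds at room temperature; reaction started with fluorescent substrate, 50 nM final. Fluorescence read kinetically at 0 and 10 min; buffer-only wells as negative control.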
# Pol eta inh-1 = qHTS for Inhibitors of Polymerase Eta | recombinant Pol eta, fluorescent DNA replication assay | Potency, µM (titrated, usually from 114 µM), for the others: at the highest dose activity change, negative = inhibition, hits mostly inhibitors | AID 588591, 2011 | 1.2% of 390,000 active | DNA polymerase eta (Homo sapiens), Q9Y253; note: % is set by controls: 0 for no effect and ±100 for the full control effect
#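 Fluorescent replication assay: 50 nM final substrate added after a 15 min room-temperature compound preincubation with 10 nM enzyme. Signal taken at 0 min and again at 10 min.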
# Pol kappa inh-2 = qHTS for Inhibitors of Polymerase Kappa: Confirmatory Assay for Cherry-picked Compounds. shares compounds with Pol eta inh-1. purified Pol-kappa, fluorescent strand-displacement substrate. Potency, µM, usual class: inhibitors. 76% of 920 active. AID 720501, 2013
# Pol eta inh-2 = qHTS for Inhibitors of Polymerase Eta: Confirmatory Assay for Cherry-picked Compounds. shares compounds with Pol eta inh-1. Pol eta primer extension, TAMRA/BHQ fluorescence, 10 min. Potency, µM, hits mostly inhibitors. 64% of 2,600 active
# * = called active by the depositor; ? = inconclusive; . = not tested or not shown; [ ] = dose if it differs, or a comment. This is a sample that favours compounds with a hit; in the whole collection about 2.4% have one here. Calls come from the whole dose curve; as a rule, active = well fitted curve in the direction sought with a large enough effect; inconclusive = small, poorly fitted or top-dose-only effect, or another doubt; inactive = no such curve, though single readings can be large; an effect the other way counts as inactive or inconclusive. Potency is the fitted concentration of half-maximal effect.
SMILES,FEN1 inhibitor,Pol kappa inh-1,WRN inhibitor,POLB inh,Pol iota inh,Pol eta inh-1,Pol eta inh-2,others
CCOC(=O)c1ccccc1NC(=O)CSc1nccn1Cc1ccco1,17%,-5%[60.1 µM],.,-8%,1%,3%,.,
CCOc1ccc2oc(=O)cc(CN3CCN(c4cc(C)ccc4C)CC3)c2c1,-10%,-16%,.,23%,0%,-3%,.,
CC(/C=C1\SC(=S)N(NS(=O)(=O)c2ccc(C)cc2)C1=O)=C\c1ccccc1,?,-14%,?,40µM*,?,40µM*,?,
Cc1cc2ccccc2cc1C(=O)c1ccccc1,1%,-20%,-12%,.,0%,-7%,.,
c1ccc(-c2ccc(N3CCCC4(CCNCC4)C3)cc2)cc1,.,-17%[60.1 µM],.,.,.,.,.,
Cc1ccc(NC(=O)CCc2nc3sc4c(c3c(=O)[nH]2)CCCC4)c(Br)c1,-3%,?,?,.,40µM*,25µM*,85*,
Cc1csc(NC(=O)CSc2sc3c(O)cc(=O)[nH]c3c2C#N)n1,50µM*,28µM*,40µM*,45µM*,7.9µM*,18µM*,?,Pol kappa inh-2=?
CC(=O)c1ccc(NC(=O)c2cnn3c2NC(=C2CC2)C=C3C(F)F)cc1,-13%,3%,.,.,5%,.,.,
CO[C@@]1(NC(=O)C2SC(=C(C(N)=O)C(=O)O)S2)C(=O)N2C(C(=O)O)=C(CSc3nnnn3C)CS[C@@H]21 (stereo partly drawn),-27%,45µM*,-9%[11.6 µM],.,11µM*,-2%,30*,
O=C(O)c1cc([N+](=O)[O-])ccc1-c1ccc([N+](=O)[O-])cc1C(=O)O,.,.,-13%[11.6 µM],.,.,20µM*,60*,Pol kappa inh-2=3.8*
O=C(O)CSc1ncnc2nc[nH]c12,-1%,5%,-4%,12%,8%,0%,.,
CC1(CC(=O)N/N=C/c2cc([N+](=O)[O-])c(O)cc2O)OCCO1,-32%,?,?,4.5µM*,?,22µM*,?,
O=C(CCN1C(=O)/C(=C/c2ccc(Cl)cc2)SC1=S)Nc1ccc(C(=O)O)cc1,-3%,-13%,-5%,37%,137%,-1%,.,
CN(C)c1ccc(-c2nc(-c3ccncc3)no2)cc1[N+](=O)[O-],12%,-10%,.,-14%,-24%,3%,.,
CCOC(=O)c1cc2c(=O)n3cccc(C)c3nc2n(Cc2ccco2)c1=NC(=O)c1cccnc1,-21%,?,?,35µM*,?,20µM*,?,
Cc1cc(C)cc(OCCSc2nc(-c3ccc(C(C)(C)C)cc3)nc3cc(=O)[nH]n23)c1,-17%,-18%,.,22µM*,-17%,?,85*,
COc1ccc(CNc2ncnc3c2[nH]c2ccccc23)cc1,?,-22%,-31%,-12%,?,-20%,.,
O=C(c1cnn2c(C(F)F)cc(C3CC3)nc12)N1CCCC1,2%,-9%,-15%,16%,8%,-4%,.,
CCOc1cc(/C=C2\N=C(SC)SC2=O)cc([N+](=O)[O-])c1OC(C)=O,50µM*,45µM*,?,22µM*,?,?,.,Pol kappa inh-2=84*
COc1ccc2c(c1)c(=O)oc1c(C)c(OC(C)C(=O)N[C@@H](Cc3c[nH]c4ccc(O)cc34)C(=O)O)ccc12 (stereo partly drawn),-4%,?,-14%[11.6 µM],?,?,20µM*,48*,
COc1ccc2[nH]c(O)c(N=NC(=O)c3ccc(NS(=O)(=O)c4cccs4)cc3)c2c1,?,79µM*,?,.,40µM*,3.5µM*,38*,Pol kappa inh-2=17*
COC(=O)C(C)N1C(=O)S/C(=C\c2ccc(-c3ccc(C(=O)O)cc3C)o2)C1=O (stereo not drawn),?,32µM*,?,40µM*,?,10µM*,43*,
Cc1noc(NS(=O)(=O)c2ccc(NC(=O)c3ccoc3C)cc2)c1C,-3%,?,-23%[57.1 µM],?,40µM*,10µM*,?,
O=C(N/N=C/c1ccncc1)c1cccc(NC(=O)c2ccc(Cl)cc2)c1,?,-9%[60.1 µM],-9%[11.6 µM],45µM*,?,-29%,.,Pol kappa inh-2=?
C[C@H](NC(=O)[C@@H](Cc1c[nH]c2ccccc12)NC(=O)[C@@H](N)Cc1cnc[nH]1)C(=O)N[C@@H](Cc1c[nH]c2ccccc12)C(=O)N[C@H](Cc1ccccc1)C(=O)N[C@@H](CCCCN)C(N)=O,.,15%[60.1 µM],.,.,.,.,.,
SMILES,FEN1 inhibitor,Pol kappa inh-1,WRN inhibitor,POLB inh,Pol iota inh,Pol eta inh-1,Pol eta inh-2,others
CSc1ccc(/C=C2/C(=N)N3N=C(CC(=O)N4CCCC4)SC3=NC2=O)cc1,-11%,?,5%[11.6 µM],7%,79µM*,40µM*,?,
Cc1cccc(NC(=O)CSc2nc(-c3cccs3)nc3cc(=O)[nH]n23)c1,-15%,-31%,.,?,?,-8%,.,
COc1cc(C=C(C#N)C(=O)c2ccccc2)cc(OC)c1OC,.,.,-1%[57.1 µM],.,.,.,.,
Cc1cc(C(=O)N/N=C/c2c3ccccc3cc3ccccc23)n[nH]1,-16%,-10%,?,25%,-5%,11%,.,
C=CCc1ccccc1OCCSc1nc(-c2ccc(C(C)(C)C)cc2)nc2cc(=O)[nH]n12,?,-32%,.,40µM*,?,?,76*,
CCc1ccccc1NC(=O)N1CC(C)Sc2ccccc21 (stereo not drawn),-6%,-5%,.,3%,-10%,2%,.,
CC1=CC2(O)OCCN(CCO)C2=CC1=O (stereo not drawn),-8%,?,-8%[11.6 µM],25µM*,?,?,?,
Nc1nc2c(c(=O)[nH]1)N=C(CNc1ccc(C(=O)NC(CCC(=O)O)C(=O)O)cc1)CN2 (stereo not drawn),.,-8%[19.4 µM],.,.,.,.,.,
CCOC(=O)c1sc(=S)n(C)c1NC(=O)c1ccccc1,1%,-10%,?,-13%,8%,-3%,.,
CCOc1cc(/C=C2\C(=N)N3N=C(S(=O)(=O)CC)SC3=NC2=O)ccc1OC(=O)c1ccco1,0%,-4%,-6%[11.6 µM],-47%,-4%,?,.,
COc1ccc(Cl)cc1NC(=O)c1c(NCc2ccc(C)o2)sc2c1CCCC2,-4%,-9%[60.1 µM],.,2%,?,50µM*,?,
